# In the supplement of paper PMC4466140:
# Target: AgAbp1
# Test: SPOT peptide array binding signal intensity (averaged, normalized) (arbitrary units (background-subtracted, floor 0; scale differs between SH3 domains)); higher = stronger binding of the SH3 domain to the peptide
# How it was run: (§1)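 Cellulose membranes carried synthetic 15-mer peptides with cysteines swapped for serines. These were incubated overnight at 4°C with 10 μg/ml of GST-fused SH3 domains from four yeast species in TBS-based blocking buffer. Binding signal, detected with anti-GST antibody and quantified in Genespotter, is the normalized, background-subtracted spot intensity averaged over replicates, in arbitrary units specific to each domain.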
row,Binder,SPOT peptide array binding signal intensity
1,RSVKRPRRAPRPVVS,124

# Target: AgBbc1
# Test: as above
# How it was run: as §1
row,Binder,SPOT peptide array binding signal intensity
1,RSVKRPRRAPRPVVS,434

# Target: AgBem1-D1
# Test: as above
# How it was run: as §1
row,Binder,SPOT peptide array binding signal intensity
1,RSVKRPRRAPRPVVS,116

# Target: AgBzz1-D1
# Test: as above
# How it was run: as §1
row,Binder,SPOT peptide array binding signal intensity
1,RSVKRPRRAPRPVVS,54.5

# Target: AgBzz1-D2
# Test: as above
# How it was run: as §1
row,Binder,SPOT peptide array binding signal intensity
1,RSVKRPRRAPRPVVS,19

# Target: AgCyk3
# Test: as above
# How it was run: as §1
row,Binder,SPOT peptide array binding signal intensity
1,RSVKRPRRAPRPVVS,2

# Target: AgFus1
# Test: as above
# How it was run: as §1
row,Binder,SPOT peptide array binding signal intensity
1,RSVKRPRRAPRPVVS,372

# Target: AgHof1
# Test: as above
# How it was run: as §1
row,Binder,SPOT peptide array binding signal intensity
1,RSVKRPRRAPRPVVS,49

# Target: AgHse1
# Test: as above
# How it was run: as §1
row,Binder,SPOT peptide array binding signal intensity
1,RSVKRPRRAPRPVVS,592

# Target: AgLsb1
# Test: as above
# How it was run: as §1
row,Binder,SPOT peptide array binding signal intensity
1,RSVKRPRRAPRPVVS,4.5

# Target: AgLsb4
# Test: as above
# How it was run: as §1
row,Binder,SPOT peptide array binding signal intensity
1,RSVKRPRRAPRPVVS,150

# Target: AgMyo5
# Test: as above
# How it was run: as §1
row,Binder,SPOT peptide array binding signal intensity
1,RSVKRPRRAPRPVVS,1.25

# Target: AgNbp2
# Test: as above
# How it was run: as §1
row,Binder,SPOT peptide array binding signal intensity
1,RSVKRPRRAPRPVVS,908

# Target: AgRvs167
# Test: as above
# How it was run: as §1
row,Binder,SPOT peptide array binding signal intensity
1,RSVKRPRRAPRPVVS,2.17

# Target: AgSho1
# Test: as above
# How it was run: as §1
row,Binder,SPOT peptide array binding signal intensity
1,RSVKRPRRAPRPVVS,5

# Target: AgSla1-D1-D2
# Test: as above
# How it was run: as §1
row,Binder,SPOT peptide array binding signal intensity
1,RSVKRPRRAPRPVVS,15

# Target: AgSla1-D3
# Test: as above
# How it was run: as §1
row,Binder,SPOT peptide array binding signal intensity
1,RSVKRPRRAPRPVVS,6.25

# Target: CaAbp1-D1
# Test: as above
# How it was run: as §1
row,Binder,SPOT peptide array binding signal intensity
1,RSVKRPRRAPRPVVS,586

# Target: CaAbp1-D2
# Test: as above
# How it was run: as §1
row,Binder,SPOT peptide array binding signal intensity
1,RSVKRPRRAPRPVVS,430

# Target: CaBbc1
# Test: as above
# How it was run: as §1
row,Binder,SPOT peptide array binding signal intensity
1,RSVKRPRRAPRPVVS,663

# Target: CaBem1-D1
# Test: as above
# How it was run: as §1
row,Binder,SPOT peptide array binding signal intensity
1,RSVKRPRRAPRPVVS,140

# Target: CaBzz1-D1
# Test: as above
# How it was run: as §1
row,Binder,SPOT peptide array binding signal intensity
1,RSVKRPRRAPRPVVS,108

# Target: CaBzz1-D2
# Test: as above
# How it was run: as §1
row,Binder,SPOT peptide array binding signal intensity
1,RSVKRPRRAPRPVVS,165

# Target: CaCyk3
# Test: as above
# How it was run: as §1
row,Binder,SPOT peptide array binding signal intensity
1,RSVKRPRRAPRPVVS,106

# Target: CaFus1
# Test: as above
# How it was run: as §1
row,Binder,SPOT peptide array binding signal intensity
1,RSVKRPRRAPRPVVS,208

# Target: CaHof1
# Test: as above
# How it was run: as §1
row,Binder,SPOT peptide array binding signal intensity
1,RSVKRPRRAPRPVVS,2

# Target: CaHse1
# Test: as above
# How it was run: as §1
row,Binder,SPOT peptide array binding signal intensity
1,RSVKRPRRAPRPVVS,47.5

# Target: CaLsb1
# Test: as above
# How it was run: as §1
row,Binder,SPOT peptide array binding signal intensity
1,RSVKRPRRAPRPVVS,0.75

# Target: CaLsb4
# Test: as above
# How it was run: as §1
row,Binder,SPOT peptide array binding signal intensity
1,RSVKRPRRAPRPVVS,1720

# Target: CaMyo5
# Test: as above
# How it was run: as §1
row,Binder,SPOT peptide array binding signal intensity
1,RSVKRPRRAPRPVVS,2

# Target: CaNbp2
# Test: as above
# How it was run: as §1
row,Binder,SPOT peptide array binding signal intensity
1,RSVKRPRRAPRPVVS,1160

# Target: CaRvs167
# Test: as above
# How it was run: as §1
row,Binder,SPOT peptide array binding signal intensity
1,RSVKRPRRAPRPVVS,20.3

# Target: CaRvs167-3
# Test: as above
# How it was run: as §1
row,Binder,SPOT peptide array binding signal intensity
1,RSVKRPRRAPRPVVS,26.5

# Target: CaSho1
# Test: as above
# How it was run: as §1
row,Binder,SPOT peptide array binding signal intensity
1,RSVKRPRRAPRPVVS,198

# Target: CaSla1-D1-D2
# Test: as above
# How it was run: as §1
row,Binder,SPOT peptide array binding signal intensity
1,RSVKRPRRAPRPVVS,990

# Target: CaSla1-D3
# Test: as above
# How it was run: as §1
row,Binder,SPOT peptide array binding signal intensity
1,RSVKRPRRAPRPVVS,0.5

# Target: ScAbp1
# Test: as above
# How it was run: as §1
row,Binder,SPOT peptide array binding signal intensity
1,RSVKRPRRAPRPVVS,113

# Target: ScBbc1
# Test: as above
# How it was run: as §1
row,Binder,SPOT peptide array binding signal intensity
1,RSVKRPRRAPRPVVS,306

# Target: ScBem1-D1
# Test: as above
# How it was run: as §1
row,Binder,SPOT peptide array binding signal intensity
1,RSVKRPRRAPRPVVS,46.5

# Target: ScBzz1-D1
# Test: as above
# How it was run: as §1
row,Binder,SPOT peptide array binding signal intensity
1,RSVKRPRRAPRPVVS,11.5

# Target: ScBzz1-D2
# Test: as above
# How it was run: as §1
row,Binder,SPOT peptide array binding signal intensity
1,RSVKRPRRAPRPVVS,26

# Target: ScCyk3
# Test: as above
# How it was run: as §1
row,Binder,SPOT peptide array binding signal intensity
1,RSVKRPRRAPRPVVS,32

# Target: ScFus1
# Test: as above
# How it was run: as §1
row,Binder,SPOT peptide array binding signal intensity
1,RSVKRPRRAPRPVVS,260

# Target: ScHof1
# Test: as above
# How it was run: as §1
row,Binder,SPOT peptide array binding signal intensity
1,RSVKRPRRAPRPVVS,5.25

# Target: ScHse1
# Test: as above
# How it was run: as §1
row,Binder,SPOT peptide array binding signal intensity
1,RSVKRPRRAPRPVVS,1150

# Target: ScLsb1
# Test: as above
# How it was run: as §1
row,Binder,SPOT peptide array binding signal intensity
1,RSVKRPRRAPRPVVS,156

# Target: ScLsb2
# Test: as above
# How it was run: as §1
row,Binder,SPOT peptide array binding signal intensity
1,RSVKRPRRAPRPVVS,31.5

# Target: ScLsb3
# Test: as above
# How it was run: as §1
row,Binder,SPOT peptide array binding signal intensity
1,RSVKRPRRAPRPVVS,3170

# Target: ScLsb4
# Test: as above
# How it was run: as §1
row,Binder,SPOT peptide array binding signal intensity
1,RSVKRPRRAPRPVVS,192

# Target: ScMyo3
# Test: as above
# How it was run: as §1
row,Binder,SPOT peptide array binding signal intensity
1,RSVKRPRRAPRPVVS,1

# Target: ScMyo5
# Test: as above
# How it was run: as §1
row,Binder,SPOT peptide array binding signal intensity
1,RSVKRPRRAPRPVVS,4.25

# Target: ScNbp2
# Test: as above
# How it was run: as §1
row,Binder,SPOT peptide array binding signal intensity
1,RSVKRPRRAPRPVVS,2270

# Target: ScPex13
# Test: as above
# How it was run: as §1
row,Binder,SPOT peptide array binding signal intensity
1,RSVKRPRRAPRPVVS,2.75

# Target: ScRvs167
# Test: as above
# How it was run: as §1
row,Binder,SPOT peptide array binding signal intensity
1,RSVKRPRRAPRPVVS,75

# Target: ScSho1
# Test: as above
# How it was run: as §1
row,Binder,SPOT peptide array binding signal intensity
1,RSVKRPRRAPRPVVS,344

# Target: ScSla1-D1-D2
# Test: as above
# How it was run: as §1
row,Binder,SPOT peptide array binding signal intensity
1,RSVKRPRRAPRPVVS,839

# Target: ScSla1-D3
# Test: as above
# How it was run: as §1
row,Binder,SPOT peptide array binding signal intensity
1,RSVKRPRRAPRPVVS,15.8

# Target: SpAbp1-D1
# Test: as above
# How it was run: as §1
row,Binder,SPOT peptide array binding signal intensity
1,RSVKRPRRAPRPVVS,146

# Target: SpBbc1
# Test: as above
# How it was run: as §1
row,Binder,SPOT peptide array binding signal intensity
1,RSVKRPRRAPRPVVS,12

# Target: SpBzz1-D1
# Test: as above
# How it was run: as §1
row,Binder,SPOT peptide array binding signal intensity
1,RSVKRPRRAPRPVVS,250

# Target: SpBzz1-D2
# Test: as above
# How it was run: as §1
row,Binder,SPOT peptide array binding signal intensity
1,RSVKRPRRAPRPVVS,≤ 0

# Target: SpCyk3
# Test: as above
# How it was run: as §1
row,Binder,SPOT peptide array binding signal intensity
1,RSVKRPRRAPRPVVS,2

# Target: SpHof1
# Test: as above
# How it was run: as §1
row,Binder,SPOT peptide array binding signal intensity
1,RSVKRPRRAPRPVVS,268

# Target: SpHof1-2
# Test: as above
# How it was run: as §1
row,Binder,SPOT peptide array binding signal intensity
1,RSVKRPRRAPRPVVS,7

# Target: SpHof1-3
# Test: as above
# How it was run: as §1
row,Binder,SPOT peptide array binding signal intensity
1,RSVKRPRRAPRPVVS,748

# Target: SpHse1
# Test: as above
# How it was run: as §1
row,Binder,SPOT peptide array binding signal intensity
1,RSVKRPRRAPRPVVS,234

# Target: SpLsb1
# Test: as above
# How it was run: as §1
row,Binder,SPOT peptide array binding signal intensity
1,RSVKRPRRAPRPVVS,214

# Target: SpLsb4
# Test: as above
# How it was run: as §1
row,Binder,SPOT peptide array binding signal intensity
1,RSVKRPRRAPRPVVS,2230

# Target: SpMyo1
# Test: as above
# How it was run: as §1
row,Binder,SPOT peptide array binding signal intensity
1,RSVKRPRRAPRPVVS,16

# Target: SpNbp2
# Test: as above
# How it was run: as §1
row,Binder,SPOT peptide array binding signal intensity
1,RSVKRPRRAPRPVVS,412

# Target: SpPex13
# Test: as above
# How it was run: as §1
row,Binder,SPOT peptide array binding signal intensity
1,RSVKRPRRAPRPVVS,10.5

# Target: SpRvs167
# Test: as above
# How it was run: as §1
row,Binder,SPOT peptide array binding signal intensity
1,RSVKRPRRAPRPVVS,11.2

# Target: SpSla1-D1-D2
# Test: as above
# How it was run: as §1
row,Binder,SPOT peptide array binding signal intensity
1,RSVKRPRRAPRPVVS,≤ 0

# Target: SpSla1-D3
# Test: as above
# How it was run: as §1
row,Binder,SPOT peptide array binding signal intensity
1,RSVKRPRRAPRPVVS,3
